# TROY signal inh = TROY signaling inhibition; Q293 LMP1-TROYcd NF-kB luciferase reporter, 4 h; inhibition, % at 10 µM; hit rate 0.98% among 360,000; AID 1347056;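 active means compounds whose plate-normalised and pattern-corrected inhibition of the luciferase reporter signal at the single screening dose is 50% or more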
# MITF TRPM1 inh = reduces MITF-dependent TRPM1 promoter luciferase signal. SK-MEL-5 TRPM1 promoter luciferase, 24 h. inhibition, % at 12.5 µM. hit rate 0.83% among 330,000;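 active means mean inhibition across replicates of 60% or more, whatever share of single replicates reaches that level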
# HIF-2a block = HIF-2a inhibition | 786-0 RCC cells HIF-2a reporter, luciferase luminescence, overnight | hit rate 0.72% among 360,000 | inhibition, % at 18.8 µM;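 active means inhibition of the luminescence signal of 40% or more relative to plate controls, in a single-dose primary screen at 18.75 µM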
# Shn3 inh set2 = Schnurri-3 reporter inhibition in Clone20 osteoblasts; Clone20 osteoblast Shn3 3'UTR firefly luciferase, 24 h; hit rate 0.52% among 360,000; inhibition, % at 12.5 µM;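 active means mean inhibition of at least 75% with every replicate also reaching 75%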;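 further: 0% = median of neutral control wells and 100% = pilot-screen positive control compound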
# EBV LMP1 NFkB = inhibitors of Epstein-Barr LMP1-induced NF-kappaB reporter; LMP1-induced NF-kappaB luciferase reporter cells, luminescence; inhibition, % at 12.5 µM; hit rate 0.69% among 350,000; AID 504558; in the data active means inhibition above about 41%;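 further: 0% = neutral control wells and 100% = reference inhibitor control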
# TWEAK Fn14 block = TWEAK-Fn14 signaling inhibition; TWEAK-stimulated Fn14 reporter cells, luciferase luminescence, 8 h; inhibition, % at 10 µM; hit rate 2% among 360,000; AID 1159606; in the data active means inhibition above about 50%
# Starred values were filed as active, the others as inactive; / = no result shown. Rows were chosen to be rich in hits. Some 3.4% of all compounds tested hit in one or more screens of this group.
SMILES,TROY signal inh,MITF TRPM1 inh,HIF-2a block,Shn3 inh set2,EBV LMP1 NFkB,TWEAK Fn14 block
Cc1cccc(NS(=O)(=O)c2ccc(C)c(C(=O)NCC(c3cccs3)N3CCOCC3)c2)c1 (stereo unspecified),-3.7,/,12.7,8.9,-0.5,27.2
CC(=O)Nc1cccc(C(=O)N/N=C/c2ccccc2F)c1,-15.7,-38.7,-123.2,-77.7,23.3,32.8
Cc1nc(C)c(C(=O)Nc2ccccc2)s1,-4.8,-8.6,-31.5,-36.3,1.4,-10.7
CC(=O)NC(c1ccc(Cl)cc1)c1ccc2cccnc2c1O (stereo unspecified),26.4,54.9,16.7,87.3*,62.9*,18.8
O=c1[nH]c(Nc2nc3ccccc3o2)nc2c1CCCC2,75.5*,46.2,-70.3,80.3,74.5*,97.9*
Cc1c(NC(=O)Nc2cccc(C#N)c2)c(=O)n(-c2ccccc2)n1C,10.8,-1.1,2.6,4.6,4.6,-3.8
CCCCCO,-1.8,-9.6,14.4,-8.3,4.0,-20.8
O=C(N/N=C/c1cccnc1)c1cc(-c2cccs2)nc2ccccc12,-1.5,-8.7,-11.0,-23.7,57.7*,-11.0
O=C(C[C@H]1C[C@H](C(=O)N2CCCCC2)[C@@]2(CCc3ccccc3)c3[nH]c4ccc(Cl)cc4c3CCN2C1=O)NCCc1ccccn1,63.0*,52.1,7.1,32.6,20.1,68.7*
COc1ccc(/C=C2\SC(=S)N(CCCC(=O)Nc3cccc(C(=O)O)c3)C2=O)cc1OC,26.2,9.5,25.9,4.8,1.8,8.3
C(=C\c1ccccc1)/CN1CCN(C(c2cc3ccccc3o2)c2nnnn2-c2ccc3c(c2)OCCO3)CC1 (stereo unspecified),-0.5,/,-8.0,17.7,/,68.5*
CCOC(=O)COn1c(=O)c(-c2ccccc2)[n+]([O-])c2ccccc21,-25.1,-6.7,15.4,-7.0,-6.5,7.8
COc1cc(NC(=O)c2cc(-c3ccccc3)nc3c2cnn3C(C)C)cc(OC)c1OC,23.4,8.2,8.7,58.5,2.2,55.4*
COc1ccccc1/C=C/C=N/n1c(C2CCCCC2)n[nH]c1=S,68.9*,1.1,-166.5,-42.0,10.9,33.7
Cc1cc(C(O)c2ncc(-c3ccccc3F)[nH]2)ccc1F (stereo unspecified),-28.9,/,-114.2,9.5,/,-8.1
CC1(C)CC(N2CCCC2)=CC(=[N+]2CCCCCC2)C1,22.2,51.5,13.8,83.7,8.4,28.6
CN1/C(=C/C(=O)COC(=O)C2COc3ccccc3O2)C(C)(C)c2ccccc21 (stereo unspecified),22.3,13.2,1.0,4.3,2.6,-4.5
O=C(NCCc1ccccn1)C1CCCN1S(=O)(=O)c1ccc(Cl)cc1 (stereo unspecified),17.2,-3.5,10.9,19.1,6.5,18.4
CCOc1cc([N+](=O)[O-])cc2c1C(=O)Nc1ccccc1O2,-2.0,9.8,-23.9,20.0,69.1*,-12.1
Cc1ccc(NS(=O)(=O)c2cc(NC(=O)c3ccc4c(c3)NC(=O)CS4)ccc2Cl)c(C)c1,48.6,-2.7,34.3,14.2,6.7,66.3*
Cn1cc(SCC(=O)NCC2CCCO2)c2ccccc21 (stereo unspecified),5.3,3.3,20.8,-3.9,85.0*,-2.2
Cc1cc(C)nc(/N=C(\N)Nc2ccc(-c3ccccc3)cc2)n1,11.5,-3.3,-43.8,91.9*,15.9,-21.4
COc1ccc2c(c1)c(/C=N/Nc1nc3ccccc3[nH]1)c(C)n2C,54.0*,4.5,-34.5,/,-3.6,88.1*
COc1ccccc1/C=C/CN1CCC(n2nccc2NC(=O)CCc2ccccc2)CC1,14.4,2.4,7.3,86.3*,3.6,-5.7
O=c1[nH]c(-c2ccccc2)cnc1-c1ccccc1,-21.3,/,-164.8,-101.5,/,73.2*
SMILES,TROY signal inh,MITF TRPM1 inh,HIF-2a block,Shn3 inh set2,EBV LMP1 NFkB,TWEAK Fn14 block
COC(=O)c1ccc(-n2c(C)cc(C(=O)COC(=O)C3=COCCO3)c2C)cc1,4.8,2.3,-1.4,2.4,2.8,-9.2
CCc1nc(NCC2CCCN2CC)c2nnn(Cc3ccccc3F)c2n1 (stereo unspecified),-19.8,-1.9,10.1,-5.1,0.0,69.3*
N#C/C(=C(/O)CCl)c1nc2ccccc2[nH]1,-14.8,79.6*,-63.0,9.2,-8.8,17.8
COC(=O)CCCCC1SCC(NC(=O)OC)C1NC(=O)OC (stereo unspecified),/,4.4,16.0,-5.6,6.5,19.1
CC(C)n1c(=O)c2ccccc2n1Cc1cn(C2CCCC2)nn1,12.3,/,-1.4,-4.7,/,2.3
CCc1ccc(C2=NNC(=Nc3cccc(S(=O)(=O)N(C)C)c3)SC2)cc1,27.9,53.1,-5.2,76.4,-2.9,71.5*
CC(=O)c1cc(NC(=O)c2ccc(C)cc2)c(=O)oc1/C=C/N(C)C,54.3*,-13.2,-41.7,-16.0,-4.4,-0.3
O=C(CSCc1cccc(CSCC(=O)Nc2ccc3ccccc3c2)n1)Nc1ccc2ccccc2c1,38.2,36.7,-17.0,30.6,-4.4,67.1*
Nc1[nH]c(=O)nc2snnc12,4.1,4.9,1.1,-15.1,-2.8,-1.4
O=C(CCc1ccc(O)cc1)c1c(O)cc(O)cc1O,-31.1,-7.1,-16.1,-15.3,0.2,-2.8
COc1cccc(CNc2nc3cc(-c4cccc(OC)c4)sc3c(=O)n2C)c1,-1.2,/,-91.1,-5.9,/,-25.8
CC(=O)c1c(C)[nH]c(C(=O)OCC(=O)c2ccc(Br)cc2)c1C,0.2,/,-49.1,24.0,6.4,-0.8
O=C(N/C(=C/c1ccc(Br)cc1)C(=O)N1CCOCC1)c1ccc(Br)o1,-2.3,-8.1,19.2,-1.7,60.6*,-13.9
N#C/C(=C\c1coc2ccc(O)cc2c1=O)C(=O)Nc1nc2ccccc2s1,51.7*,12.0,-53.1,-13.2,-4.9,73.3*
O=S(=O)(NC1CC1)c1ccc(Cl)cc1F,1.5,9.9,10.2,-11.4,-9.4,99.2*
Cc1ccc(C(=O)Nc2cc3ccccc3oc2=O)cc1,87.6*,90.9*,49.1*,81.4,79.3*,101.6*
COCCN(C(=O)c1csnn1)C(C(=O)NC1CCCC1)c1ccccc1F (stereo unspecified),16.6,2.6,15.7,0.2,-4.4,65.8*
CCO/C(C)=N/Oc1cc(OC)cc(OC)c1,5.4,/,3.8,0.0,/,-12.2
COc1ccc(OC)c(CNc2ccc3c(c2)CCC3)c1,50.6*,-5.6,-57.8,2.9,1.1,60.5*
CN(Cc1cccc(C(F)(F)F)c1)Cc1nc(-c2cnccn2)no1,-4.4,0.5,8.9,8.9,-3.7,-5.3
O=C(C1CCCO1)N1CCN(C(=S)Nc2ccc(F)c(Cl)c2)CC1 (stereo unspecified),-5.8,-9.1,3.8,29.2,3.7,0.4
CN(C(=O)c1cccc(NC(=O)Cc2ccc(NC(=O)C3CCCN(C(=O)CCc4ccccc4)C3)cc2)c1)C1CC1 (stereo unspecified),3.5,6.0,13.4,-1.3,10.1,14.0
COc1ccc(C(=O)OCC(=O)N2c3ccccc3CC2C)cc1S(=O)(=O)N1CCOCC1 (stereo unspecified),-10.5,/,1.9,-13.5,3.7,8.1

# Compound activity as filed in PubChem BioAssay.
